# Results filed as inconclusive are left out. A number with no mark means an inactive call. Active and inactive are the calls of the source. Unless noted, calls come from the whole dose curve.
# Test system: not listed separately
# Experiment: qHTS for Inhibitors of the Functional Ribonucleoprotein Complex (vRNP) of Lassa (LASV) Arenavirus: Viability assay - alamar blue signal for LASV Primary Screen (AID 1347083; calls by dose curve; tested in HEK293 reporter line; note: nearly all actives have a fitted effect of over 80% in size)
# Settings: cell viability, alamar blue fluorescence (LASV minigenome counter-screen); series mostly up to 57.5 µM; activity change, negative = reduced viability: at the top concentration
# % is set by controls: 0 for no effect and ±100 for the full control effect; potency is the fitted concentration of half-maximal effect.
Compound,"activity change, negative = reduced viability",Potency
Cn1cc(C[C@@H](N)C(=O)O)c2ccccc21,0.26% [at 24.7 µM],
CCCCOP(=O)(O)OCCCC,0.554% [at 115 µM],
CCc1ccc(/C=C2/SC(=S)NC2=O)cc1,-1.98%,
C[C@@]1(C2CCCC2)Cc2cc(OCC(=O)O)c(Cl)c(Cl)c2C1=O,-22.4%,
Nn1nnc2ccccc21,6.42%,
Cn1cc(C2=C(c3ccc(Cl)cc3Cl)C(=O)NC2=O)c2ccccc21,-17.4%,
N#CNC(=NCCCCCCOc1ccc(Cl)cc1)Nc1ccncc1,,0.0097 µM (active)
CCN(CC)CCNC(=O)c1ccc2nc(-c3ccccc3)c(-c3ccc(CN4CCC(n5c(=O)[nH]c6ccccc65)CC4)cc3)nc2c1,,21.7 µM (active)
CCN(CC)CCCCNc1ncc2c(n1)N(C)C(=O)N(c1c(Cl)c(OC)cc(OC)c1Cl)C2,,34.3 µM (active)
CC(C)C[C@H](NC(=O)CNC(=O)c1cc(Cl)ccc1Cl)B1OC(=O)CC(CC(=O)O)(C(=O)O)O1 (stereo partly drawn),,1.93 µM (active)
NC/C=C\C(=O)O,-2.37%,
CN1CCc2c(c3ccccc3n2Cc2ccc(C(=O)NO)cc2)C1,,21.7 µM (active)
O=C1c2c(O)cc(O)cc2OC(c2ccc(O)c(O)c2)C1O (stereo not drawn),1.86%,
O=C(Nc1ccc(Oc2ccnc3[nH]ccc23)c(F)c1)c1cccn(-c2ccc(F)cc2)c1=O,-14.5%,

# Test system: not listed separately
# Experiment: qHTS for Inhibitors of the Functional Ribonucleoprotein Complex (vRNP) of Lymphocytic Choriomeningitis Arenaviruses (LCMV): Viability assay - alamar blue signal for LCMV Primary Screen (AID 1347085; calls by dose curve; tested in HEK293 reporter line; note: nearly all actives have a fitted effect of over 80% in size)
# Settings: alamar blue viability counter-screen, LCMV vRNP screen cells; series mostly up to 57.5 µM; activity change, negative = lower viability: at the top concentration
Compound,Potency,"activity change, negative = lower viability"
NS(=O)(=O)OC[C@@H]1C[C@@H](n2ccc3c(N[C@H]4CCc5ccccc54)ncnc32)C[C@H]1O,13.7 µM (active),
Nc1nc(F)nc2c1ncn2[C@@H]1O[C@H](COP(=O)(O)O)[C@@H](O)[C@H]1O,,-8.09%
COc1cc2c3cc1Oc1c(OC)c(OC)cc4c1[C@H](Cc1ccc(cc1)Oc1cc(ccc1O)C[C@H]3N(C)CC2)N(C)CC4,,-21.4%
C=C1C(=O)O[C@H]2[C@H]1[C@H](OC(=O)/C(C)=C\C)C[C@]1(CO1)[C@@H]1[C@H](OC(C)=O)C=C(C)[C@]21O,,-1.74%
COc1ccc(Cc2ccc(NC(N)=O)cc2)cc1-c1cccc(Cl)c1,9.68 µM (active),
COc1cc2c(c(OC)c1OC)-c1ccc(OC)c(=O)cc1[C@@H](NC=O)CC2,,-58.5% [at 115 µM]
CCn1c(C(=O)N(C2CC2)C2CC2)cc2c3c(ncn3C)c(Nc3cc(C)n(C)n3)nc21,,-30.8%
C=CC(=O)Nc1cc(NC(=O)c2ccc(C)c(NC(=O)c3ccno3)c2)cc(C(F)(F)F)c1,,-4.45%
CC(=O)O[C@@]12CO[C@H]1C[C@H](O)[C@@]1(C)C(=O)[C@H](O)C3=C(C)[C@@H](OC(=O)C(O)[C@@H](NC(=O)OC(C)(C)C)c4ccccc4)C[C@@](O)([C@@H](OC(=O)c4ccccc4)[C@@H]21)C3(C)C (stereo partly drawn),,-90.3%
CC=C(C(=CC)c1ccc(O)cc1)c1ccc(O)cc1,2.43 µM (active),
O=C(C=Cc1ccccc1O)c1ccccc1O,,-25.4%
Cc1nccc2c1[nH]c1ccc(Br)cc12,,-0.543%
C[C@]12CC[C@@H]3c4ccc(O)cc4CC[C@H]3[C@H]1C[C@@H](O)[C@H]2O,9.68 µM (active),
OC1c2ccccc2N=C2CCCN21 (stereo not drawn),,-28%
O=C1NC(=O)C(=Cc2ccc(-c3ccc(F)cc3)o2)S1,,4.99%
COc1ccc(-c2cc(=O)c3c(OC)c(OC)c(OC)c(OC)c3o2)cc1,,-0.057%
OCC1OC(n2cnc3c(NCc4ccccc4O)ncnc32)C(O)C1O (stereo not drawn),4.47 µM (active),
COC1=C2C[C@@H](C)C[C@H](OC)[C@@H](O)[C@@H](C)C=C(C)[C@H](OC(N)=O)[C@@H](OC)C=CC=C(C)C(=O)NC(=CC1=O)C2=O,13.7 µM (active),
CN(Cc1nc2c(N)nc(N)nc2[nH]c1=O)c1ccc(C(=O)NC(CCC(=O)O)C(=O)O)cc1 (stereo not drawn),,-6.12%
COc1cc(C(=O)O[C@H]2C/C(C)=C/CC[C@@]3(C)O[C@@H]3[C@H](O)[C@@H]2C(C)C)cc(OC)c1OC,,-28.6%
C=C1C[C@H](OC(=O)C(C)(O)CCl)C2C(=C)C(=O)O[C@@H]2C2C1C[C@H](O)[C@]2(O)CCl (stereo partly drawn),,-24.1%
CC/C=C\[C@H](O)[C@H](O)C1=C(C)C(=O)[C@]2(O1)C(=O)N[C@@](OC)(C(=O)c1ccccc1)C2O (stereo partly drawn),,-32.8%
C=C1CCC2C(C)(C)[C@H](O)CC[C@@]2(C)[C@@H]1COc1cc(=O)oc2ccccc12 (stereo partly drawn),,-26.6%
C[C@]12CC[C@H]3C(=CCc4cc(O)ccc43)[C@@H]1CCC2=O,,-5.77% [at 115 µM]
Cc1ccc([C@@H]2O[C@H](CO)[C@@H](O)[C@H](O)[C@@H]2O)cc1Cc1ccc(-c2ccc(F)cc2)s1,34.3 µM (active),
Nc1ncn([C@@H]2O[C@H](CO)[C@@H](O)[C@@H]2O)c(=O)n1,,-15.9%

# Biological target: Nucleoprotein (Lymphocytic choriomeningitis virus (strain Armstrong)) (UniProt P09992)
# Experiment: qHTS for Inhibitors of the Functional Ribonucleoprotein Complex (vRNP) of Lymphocytic Choriomeningitis Arenaviruses (LCMV): LCMV Primary Screen - GLuc reporter signal (AID 1347086); note: nearly all actives have a fitted effect of over 70% in size
# Settings: LCMV minigenome vRNP cell assay, Gaussia luciferase reporter; series mostly up to 57.5 µM; activity change, negative = inhibition: at the top concentration
# Sequence of Nucleoprotein (Lymphocytic choriomeningitis virus (strain Armstrong)) (P09992 whole entry, looked up): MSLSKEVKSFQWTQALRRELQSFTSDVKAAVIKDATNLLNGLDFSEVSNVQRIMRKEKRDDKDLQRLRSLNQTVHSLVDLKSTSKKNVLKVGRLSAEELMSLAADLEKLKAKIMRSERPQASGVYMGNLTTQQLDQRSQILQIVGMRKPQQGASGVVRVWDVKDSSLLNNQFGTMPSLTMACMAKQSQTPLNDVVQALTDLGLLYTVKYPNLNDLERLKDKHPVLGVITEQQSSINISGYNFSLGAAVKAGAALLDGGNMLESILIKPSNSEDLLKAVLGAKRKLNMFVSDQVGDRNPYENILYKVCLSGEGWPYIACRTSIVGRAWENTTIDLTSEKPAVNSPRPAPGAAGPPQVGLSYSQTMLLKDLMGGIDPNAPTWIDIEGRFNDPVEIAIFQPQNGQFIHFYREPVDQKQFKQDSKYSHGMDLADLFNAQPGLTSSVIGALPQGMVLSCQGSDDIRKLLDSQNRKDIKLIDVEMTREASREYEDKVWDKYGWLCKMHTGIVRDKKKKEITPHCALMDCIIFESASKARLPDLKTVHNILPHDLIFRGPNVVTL
Compound,"activity change, negative = inhibition",Potency
Nc1nc(F)nc2c1ncn2[C@@H]1O[C@H](COP(=O)(O)O)[C@@H](O)[C@H]1O,26.9%,
COc1cc2c3cc1Oc1c(OC)c(OC)cc4c1[C@H](Cc1ccc(cc1)Oc1cc(ccc1O)C[C@H]3N(C)CC2)N(C)CC4,-32.6%,
C=C1C(=O)O[C@H]2[C@H]1[C@H](OC(=O)/C(C)=C\C)C[C@]1(CO1)[C@@H]1[C@H](OC(C)=O)C=C(C)[C@]21O,-11.7%,
COc1cc2c(c(OC)c1OC)-c1ccc(OC)c(=O)cc1[C@@H](NC=O)CC2,-66.9% [at 115 µM],
CCn1c(C(=O)N(C2CC2)C2CC2)cc2c3c(ncn3C)c(Nc3cc(C)n(C)n3)nc21,2.33%,
C=CC(=O)Nc1cc(NC(=O)c2ccc(C)c(NC(=O)c3ccno3)c2)cc(C(F)(F)F)c1,10.1%,
CC(=O)O[C@@]12CO[C@H]1C[C@H](O)[C@@]1(C)C(=O)[C@H](O)C3=C(C)[C@@H](OC(=O)C(O)[C@@H](NC(=O)OC(C)(C)C)c4ccccc4)C[C@@](O)([C@@H](OC(=O)c4ccccc4)[C@@H]21)C3(C)C (stereo partly drawn),-91.2%,
Cc1nccc2c1[nH]c1ccc(Br)cc12,-5.89%,
O=C1NC(=O)C(=Cc2ccc(-c3ccc(F)cc3)o2)S1,29.8%,
COc1ccc(-c2cc(=O)c3c(OC)c(OC)c(OC)c(OC)c3o2)cc1,38.9%,
COC1=C2C[C@@H](C)C[C@H](OC)[C@@H](O)[C@@H](C)C=C(C)[C@H](OC(N)=O)[C@@H](OC)C=CC=C(C)C(=O)NC(=CC1=O)C2=O,,15.3 µM (active)
CN(Cc1nc2c(N)nc(N)nc2[nH]c1=O)c1ccc(C(=O)NC(CCC(=O)O)C(=O)O)cc1 (stereo not drawn),15.3%,
COc1cc(C(=O)O[C@H]2C/C(C)=C/CC[C@@]3(C)O[C@@H]3[C@H](O)[C@@H]2C(C)C)cc(OC)c1OC,-7.57%,
C=C1C[C@H](OC(=O)C(C)(O)CCl)C2C(=C)C(=O)O[C@@H]2C2C1C[C@H](O)[C@]2(O)CCl (stereo partly drawn),-28.6%,
CC/C=C\[C@H](O)[C@H](O)C1=C(C)C(=O)[C@]2(O1)C(=O)N[C@@](OC)(C(=O)c1ccccc1)C2O (stereo partly drawn),-22.7%,
C=C1CCC2C(C)(C)[C@H](O)CC[C@@]2(C)[C@@H]1COc1cc(=O)oc2ccccc12 (stereo partly drawn),-27.9%,
C[C@]12CC[C@H]3C(=CCc4cc(O)ccc43)[C@@H]1CCC2=O,-10.3% [at 115 µM],
Nc1ncn([C@@H]2O[C@H](CO)[C@@H](O)[C@@H]2O)c(=O)n1,-27.5%,

# Source: PubChem BioAssay (NCATS)
